From PubChem BioAssay
Activity calls are given as the source filed them. Cut-off read from the data, not from the text of the source: active = inhibition above about 25%; inactive = the rest.

Experiment: VP16 transactivation inhibitors, counter-screen for SRC1 inhibitor project, cell-based, luminescence, high throughput (AID 588824)
Settings: cell-based VP16 transactivation luciferase luminescence; at 3.6 µM; stronger effect = higher value
In the case of `COc1ccc(Cc2noc(CN3CCN(c4ccc(Cl)cn4)CC3)n2)cc1OC`, the inhibition is reported as 33% (active).
For `CCN(CC)CCNC(=O)c1ccc2c(c1NCCO)C(=O)c1ccccc1C2=O`, the inhibition was -8.97% (inactive).
In the case of `c1ccc(CNc2c3ccccc3nc3ccccc23)cc1`, the inhibition is reported as 54.9% (active).
For `Cc1sc(NC(=O)Cc2ccc3c(c2)OCO3)nc1-c1ccc2c(c1)CCN2C(=O)c1ccc(F)cc1`, the inhibition was 25.9% (active).
For `Cc1cc2[nH]c3ccccc3c2c(C)n1`, the inhibition was 9.89% (inactive).
For `COc1ccc(-n2ncc3c(N4CCCCC4)ncnc32)cc1`, the inhibition was 23.9% (inactive).
With `CC(C)c1nc(NCCO)c(C#N)c2c1CCCC2` the inhibition was 35.1% (active).
With `Cc1csc(CNc2ncnc3ccc(-c4ccoc4)cc23)c1` the inhibition was 44.5% (active).
In the case of `CSc1ncnc2c1ncn2CC(=O)C1CCC2C3CCC4=CC(=O)CCC4(C)C3CCC12C` (stereo not given), the inhibition is reported as 12.1% (inactive).
For `CCN1CCN(c2ccc(Nc3ccnc4ccccc34)cc2)CC1`, the inhibition was 42.5% (active).
In the case of `Cc1ccc(-n2c(O)c(C=Nc3cc(C)on3)c3ccccc3c2=O)c(C)c1`, the inhibition is reported as 35.7% (active).
For `CCn1nc(C)c(CNC(=O)c2cc(COc3ccc(F)cc3Cl)on2)c1C`, the inhibition was 20% (inactive).
In the case of `Cc1nc2ccc(NC(=O)c3ccc(Cl)c(S(=O)(=O)N(C)c4ccccc4)c3)cc2s1`, the inhibition is reported as 33.7% (active).
For `CC(=O)NC(C)c1cc(Cl)c2cccnc2c1O` (stereo not given), the inhibition was 2.16% (inactive).
With `COc1cc2c(cc1OC)C(C)N(C(=O)c1cccc([N+](=O)[O-])c1)CC2` (stereo not given) the inhibition was 22.3% (inactive).
In the case of `Cn1c(CC(=O)Nc2ccc(Cl)c(Cl)c2)nnc1SCC(=O)N1CCN(c2ccccc2)CC1`, the inhibition is reported as 9.79% (inactive).
For `CC(C)(C)OC(=O)NCC(=O)Oc1cc2oc(=O)cc(-c3ccccc3)c2cc1Cl`, the inhibition was 15.3% (inactive).
With `CCc1ccc(-c2cc(C(F)(F)F)n3nc(C(=O)Nc4cnn(Cc5ccc(C)cc5)c4)cc3n2)s1` the inhibition was 7.47% (inactive).
With `CCOc1cc(C(N)=O)cc(Br)c1OC` the inhibition was 14.2% (inactive).
In the case of `CCc1ccc2[nH]c3nc(N/N=C/c4cccc(O)c4)nnc3c2c1`, the inhibition is reported as 59.5% (active).
With `Cc1cc(C(=O)COC(=O)c2cccc(NS(C)(=O)=O)c2)c(C)n1CC1CCCO1` (stereo not given) the inhibition was -54.4% (inactive).
With `O=C(Nc1c2ccccc2nc2ccccc12)C(Cl)(Cl)Cl` the inhibition was 8.17% (inactive).
For `CC1CCc2c(sc(NC(=O)c3cccs3)c2C(=O)O)C1` (stereo not given), the inhibition was 54.1% (active).
In the case of `CCCCNc1nc2c(c(=O)n(C)c(=O)n2C)n1Cc1cccc(OC)c1`, the inhibition is reported as 26.6% (active).
With `Cc1c2ccncc2cc2c1[nH]c1ccccc12` the inhibition was 19.9% (inactive).
In the case of `Cc1c(-c2ccccc2)oc2c(C(=O)N3CCN(c4ccc([N+](=O)[O-])cc4)CC3)cccc2c1=O`, the inhibition is reported as 27.3% (active).
With `COC1C(CO)OC(n2c3c(Cl)cccc3c3c4c(c5c6cccc(Cl)c6[nH]c5c32)C(=O)NC4=O)C(O)C1O` (stereo not given) the inhibition was 42.6% (active).
In the case of `CN1CCN(c2ncnc3scc(-c4ccccc4Cl)c23)CC1`, the inhibition is reported as 44.3% (active).
With `CC1CCN(Cc2c(C(=O)N/N=C/c3cc(Br)ccc3O)nnn2-c2nonc2N)CC1` the inhibition was 81.9% (active).
In the case of `CCc1nc(Cl)c(C#N)c2c1CCCC2`, the inhibition is reported as 28.9% (active).
In the case of `O=C(C1CCC(CNS(=O)(=O)c2cccs2)CC1)N1CCN(c2ccc(Cl)cc2)CC1` (stereo not given), the inhibition is reported as 34.6% (active).
With `COc1ccc(Nc2nc(N3CCCC3)nc3ccccc23)c(OC)c1` the inhibition was 33.2% (active).
With `CCOc1cc(/C=C2\CN(C)C/C(=C\c3ccc(O)c(OCC)c3)C2=O)ccc1O` the inhibition was 75.6% (active).
In the case of `O=C(Nc1cccc(Cl)c1)Nc1nnc(-c2ccncc2)s1`, the inhibition is reported as 23.7% (inactive).
For `Cc1ccc(S(=O)(=O)N2[C@@H](c3ccc(C(C)(C)C)cc3)C(C(=O)O)=CC[C@H]2c2ccc(Cl)cc2)cc1`, the inhibition was 19.6% (inactive).
In the case of `N#Cc1c2ccc(O)cc2n2ccccc12`, the inhibition is reported as 11.9% (inactive).
In the case of `Oc1ccc(-c2n[nH]c(=S)n2-c2ccc3c(c2)OCCO3)c(O)c1`, the inhibition is reported as 43.7% (active).
In the case of `CCSCCc1nnc(NC(=O)Nc2cccc(C(F)(F)F)c2)s1`, the inhibition is reported as 28.4% (active).
For `CCCCN(CCCC)c1ncnc2nc[nH]c12`, the inhibition was 25.2% (inactive).
With `O=C(NCc1ccco1)c1ccc2c(c1)N(Cc1ccccc1)CCS2` the inhibition was 1.86% (inactive).
